From paper PMC9911399, “Two distinct binding modes provide the RNA-binding protein RbFox with extraordinary sequence specificity”
Residue numbers refer to the chain shown, from its start. Whole data set: some 16,000 sequences, median “ka relative to ugcaugu” near 0.096, cut for the highest 2% near 0.35. What follows is part of a selection rich in the highest values, with near analogues and random picks from the rest.

T1: RBFOX1 RRM RbFoxmut (Fox-RRM*) (Homo sapiens, UniProt Q9NWB1 109-208, R118D;E147R;N151S;E152T)
T1 sequence: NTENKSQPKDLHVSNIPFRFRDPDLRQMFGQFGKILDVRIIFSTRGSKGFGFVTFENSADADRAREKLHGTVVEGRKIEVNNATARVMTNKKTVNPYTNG

B1: UACUGCC (DNA:RNA)
RNA: GGGAGACCGGAAUUCAGAUUGUCCUACUGCCUUAAAUCCCGUCGUAGCCACCA
DNA 1: CAATCTGAATTCCGGTCTCCC
DNA 2: TGGTGGCTACGACGGGATT
B2: CCGGCAC (DNA:RNA)
RNA: B1 RNA with U25C, A26C, C27G, U28G, G29C, C30A
DNA 1: CAATCTGAATTCCGGTCTCCC
DNA 2: TGGTGGCTACGACGGGATT
B3: CUGGUGA (DNA:RNA)
RNA: GGGAGACCGGAAUUCAGAUUGUCCCUGGUGAUUAAAUCCCGUCGUAGCCACCA
DNA 1: CAATCTGAATTCCGGTCTCCC
DNA 2: TGGTGGCTACGACGGGATT
B4: AGGAGUA (DNA:RNA)
RNA: B3 RNA with C25A, U26G, G28A, U29G, G30U
DNA 1: CAATCTGAATTCCGGTCTCCC
DNA 2: TGGTGGCTACGACGGGATT
B5: UAGUAGU (DNA:RNA)
RNA: B1 RNA with C27G, G29A, C30G, C31U
DNA 1: CAATCTGAATTCCGGTCTCCC
DNA 2: TGGTGGCTACGACGGGATT
B6: UCUCUCG (DNA:RNA)
RNA: B1 RNA with A26C, C27U, U28C, G29U, C31G
DNA 1: CAATCTGAATTCCGGTCTCCC
DNA 2: TGGTGGCTACGACGGGATT
B7: ACGUCAA (DNA:RNA)
RNA: B3 RNA with C25A, U26C, G28U, U29C, G30A
DNA 1: CAATCTGAATTCCGGTCTCCC
DNA 2: TGGTGGCTACGACGGGATT
B8: UUCCUAC (DNA:RNA)
RNA: B1 RNA with A26U, U28C, G29U, C30A
DNA 1: CAATCTGAATTCCGGTCTCCC
DNA 2: TGGTGGCTACGACGGGATT
B9: GAAAACG (DNA:RNA)
RNA: B1 RNA with U25G, C27A, U28A, G29A, C31G
DNA 1: CAATCTGAATTCCGGTCTCCC
DNA 2: TGGTGGCTACGACGGGATT
B10: GUCGGCU (DNA:RNA)
RNA: B1 RNA with U25G, A26U, U28G, C31U
DNA 1: CAATCTGAATTCCGGTCTCCC
DNA 2: TGGTGGCTACGACGGGATT
B11: GUCGGGC (DNA:RNA)
RNA: B3 RNA with C25G, G27C, U29G, A31C
DNA 1: CAATCTGAATTCCGGTCTCCC
DNA 2: TGGTGGCTACGACGGGATT
B12: AGGAGGC (DNA:RNA)
RNA: B3 RNA with C25A, U26G, G28A, U29G, A31C
DNA 1: CAATCTGAATTCCGGTCTCCC
DNA 2: TGGTGGCTACGACGGGATT
B13: CCCCGGC (DNA:RNA)
RNA: B1 RNA with U25C, A26C, U28C, C30G
DNA 1: CAATCTGAATTCCGGTCTCCC
DNA 2: TGGTGGCTACGACGGGATT
B14: CGGCUUG (DNA:RNA)
RNA: B3 RNA with U26G, G28C, G30U, A31G
DNA 1: CAATCTGAATTCCGGTCTCCC
DNA 2: TGGTGGCTACGACGGGATT
B15: GUCCGGC (DNA:RNA)
RNA: B1 RNA with U25G, A26U, U28C, C30G
DNA 1: CAATCTGAATTCCGGTCTCCC
DNA 2: TGGTGGCTACGACGGGATT
B16: AGGCUUG (DNA:RNA)
RNA: B3 RNA with C25A, U26G, G28C, G30U, A31G
DNA 1: CAATCTGAATTCCGGTCTCCC
DNA 2: TGGTGGCTACGACGGGATT
B17: CACCGGC (DNA:RNA)
RNA: B1 RNA with U25C, U28C, C30G
DNA 1: CAATCTGAATTCCGGTCTCCC
DNA 2: TGGTGGCTACGACGGGATT
B18: GGGCUUG (DNA:RNA)
RNA: B3 RNA with C25G, U26G, G28C, G30U, A31G
DNA 1: CAATCTGAATTCCGGTCTCCC
DNA 2: TGGTGGCTACGACGGGATT
B19: GGGGGGC (DNA:RNA)
RNA: B3 RNA with C25G, U26G, U29G, A31C
DNA 1: CAATCTGAATTCCGGTCTCCC
DNA 2: TGGTGGCTACGACGGGATT
B20: ACCAGGC (DNA:RNA)
RNA: B1 RNA with U25A, A26C, U28A, C30G
DNA 1: CAATCTGAATTCCGGTCTCCC
DNA 2: TGGTGGCTACGACGGGATT
B21: GGCUUGU (DNA:RNA)
RNA: B3 RNA with C25G, U26G, G27C, G28U, A31U
DNA 1: CAATCTGAATTCCGGTCTCCC
DNA 2: TGGTGGCTACGACGGGATT
B22: GUGGAAC (DNA:RNA)
RNA: B3 RNA with C25G, U29A, G30A, A31C
DNA 1: CAATCTGAATTCCGGTCTCCC
DNA 2: TGGTGGCTACGACGGGATT
B23: CAAUUGA (DNA:RNA)
RNA: B3 RNA with U26A, G27A, G28U
DNA 1: CAATCTGAATTCCGGTCTCCC
DNA 2: TGGTGGCTACGACGGGATT
B24: GGUCCAG (DNA:RNA)
RNA: GGGAGACCGGAAUUCAGAUUGUCCGGUCCAGUUAAAUCCCGUCGUAGCCACCA
DNA 1: CAATCTGAATTCCGGTCTCCC
DNA 2: TGGTGGCTACGACGGGATT
B25: GCCCCAG (DNA:RNA)
RNA: B24 RNA with G26C, U27C
DNA 1: CAATCTGAATTCCGGTCTCCC
DNA 2: TGGTGGCTACGACGGGATT
B26: CAUGAAU (DNA:RNA)
RNA: B3 RNA with U26A, G27U, U29A, G30A, A31U
DNA 1: CAATCTGAATTCCGGTCTCCC
DNA 2: TGGTGGCTACGACGGGATT
B27: AAUACGG (DNA:RNA)
RNA: B24 RNA with G25A, G26A, C28A, A30G
DNA 1: CAATCTGAATTCCGGTCTCCC
DNA 2: TGGTGGCTACGACGGGATT
B28: CUGUACC (DNA:RNA)
RNA: B3 RNA with G28U, U29A, G30C, A31C
DNA 1: CAATCTGAATTCCGGTCTCCC
DNA 2: TGGTGGCTACGACGGGATT
B29: AGCUGAC (DNA:RNA)
RNA: B1 RNA with U25A, A26G, C30A
DNA 1: CAATCTGAATTCCGGTCTCCC
DNA 2: TGGTGGCTACGACGGGATT
B30: AUGUCCG (DNA:RNA)
RNA: B3 RNA with C25A, G28U, U29C, G30C, A31G
DNA 1: CAATCTGAATTCCGGTCTCCC
DNA 2: TGGTGGCTACGACGGGATT
B31: AUGUAUA (DNA:RNA)
RNA: B3 RNA with C25A, G28U, U29A, G30U
DNA 1: CAATCTGAATTCCGGTCTCCC
DNA 2: TGGTGGCTACGACGGGATT
B32: AUGGAUC (DNA:RNA)
RNA: B3 RNA with C25A, U29A, G30U, A31C
DNA 1: CAATCTGAATTCCGGTCTCCC
DNA 2: TGGTGGCTACGACGGGATT
B33: AUGUGUA (DNA:RNA)
RNA: B3 RNA with C25A, G28U, U29G, G30U
DNA 1: CAATCTGAATTCCGGTCTCCC
DNA 2: TGGTGGCTACGACGGGATT
B34: AUGUUGU (DNA:RNA)
RNA: B3 RNA with C25A, G28U, A31U
DNA 1: CAATCTGAATTCCGGTCTCCC
DNA 2: TGGTGGCTACGACGGGATT
B35: GUCCAUG (DNA:RNA)
RNA: B24 RNA with G26U, U27C, C29A, A30U
DNA 1: CAATCTGAATTCCGGTCTCCC
DNA 2: TGGTGGCTACGACGGGATT
B36: ACCAUGU (DNA:RNA)
RNA: B3 RNA with C25A, U26C, G27C, G28A, A31U
DNA 1: CAATCTGAATTCCGGTCTCCC
DNA 2: TGGTGGCTACGACGGGATT
B37: AUGGAGA (DNA:RNA)
RNA: B3 RNA with C25A, U29A
DNA 1: CAATCTGAATTCCGGTCTCCC
DNA 2: TGGTGGCTACGACGGGATT
B38: AUGUUUG (DNA:RNA)
RNA: B3 RNA with C25A, G28U, G30U, A31G
DNA 1: CAATCTGAATTCCGGTCTCCC
DNA 2: TGGTGGCTACGACGGGATT
B39: CCAUGUA (DNA:RNA)
RNA: B3 RNA with U26C, G27A, G28U, U29G, G30U
DNA 1: CAATCTGAATTCCGGTCTCCC
DNA 2: TGGTGGCTACGACGGGATT
B40: AUGUUCG (DNA:RNA)
RNA: B3 RNA with C25A, G28U, G30C, A31G
DNA 1: CAATCTGAATTCCGGTCTCCC
DNA 2: TGGTGGCTACGACGGGATT
B41: AUGGAUG (DNA:RNA)
RNA: B3 RNA with C25A, U29A, G30U, A31G
DNA 1: CAATCTGAATTCCGGTCTCCC
DNA 2: TGGTGGCTACGACGGGATT

Each binder was assayed against T1, RBFOX1 RRM RbFoxmut (Fox-RRM*) (assay: EMSA; HiTS-Eq, 1 nM pool, 10 min; buffer printed only for the single-RNA assays: 10 mM Tris pH 7.5, 150 mM NaCl, 3.4 mM EDTA, 0.001% NP-40, 30 C). Conditions: tags: His6 N-terminal (pET28a); label: 5' 32P.
Procedure, shortened: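 Relative association constants, normalised to the cognate motif, were derived by comparing read counts of each RNA species with those of the control reaction. The RNA sequenced was the free fraction, separated by 8% native PAGE after a 10 min equilibration in 50 µL of 1 nM 5′-radiolabelled RNA (7 randomized nucleotides) with increasing concentrations of purified wild-type or mutant RbFox RRM.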

Binder	binding signal
B1	0.217 KA relative to UGCAUGU
B2	0.0571 KA relative to UGCAUGU
B3	0.0924 KA relative to UGCAUGU
B4	0.168 KA relative to UGCAUGU
B5	0.121 KA relative to UGCAUGU
B6	0.0757 KA relative to UGCAUGU
B7	0.0727 KA relative to UGCAUGU
B8	0.0836 KA relative to UGCAUGU
B9	0.0811 KA relative to UGCAUGU
B10	0.116 KA relative to UGCAUGU
B11	0.0929 KA relative to UGCAUGU
B12	0.118 KA relative to UGCAUGU
B13	0.0573 KA relative to UGCAUGU
B14	0.431 KA relative to UGCAUGU
B15	0.116 KA relative to UGCAUGU
B16	0.388 KA relative to UGCAUGU
B17	0.0862 KA relative to UGCAUGU
B18	0.371 KA relative to UGCAUGU
B19	0.0893 KA relative to UGCAUGU
B20	0.0949 KA relative to UGCAUGU
B21	0.359 KA relative to UGCAUGU

Binder	binding signal
B22	0.112 KA relative to UGCAUGU
B23	0.0875 KA relative to UGCAUGU
B24	0.0861 KA relative to UGCAUGU
B25	0.117 KA relative to UGCAUGU
B26	0.114 KA relative to UGCAUGU
B27	0.0866 KA relative to UGCAUGU
B28	0.137 KA relative to UGCAUGU
B29	0.109 KA relative to UGCAUGU
B30	0.14 KA relative to UGCAUGU
B31	0.23 KA relative to UGCAUGU
B32	0.298 KA relative to UGCAUGU
B33	0.364 KA relative to UGCAUGU
B34	0.245 KA relative to UGCAUGU
B35	0.151 KA relative to UGCAUGU
B36	0.102 KA relative to UGCAUGU
B37	0.139 KA relative to UGCAUGU
B38	0.626 KA relative to UGCAUGU
B39	0.2 KA relative to UGCAUGU
B40	0.412 KA relative to UGCAUGU
B41	0.64 KA relative to UGCAUGU
